# Measured values: PubChem BioAssay AID504546 (Broad Institute, 2011)
# Inconclusive results are not listed. A number with no mark means an inactive call.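 The calls were made as follows: active = every repeat run fits a falling-signal curve with half-maximal potency within ten times top tested dose; inconclusive = runs disagree, or flat moderate drop, or poor fit; inactive = every run inactive, including signal moving upward.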
# Experiment: inhibition of ADP-Glo detection reagents, dose response, artefact control for CDK5 inhibitor project, biochemical, luminescence, cherry-picked samples, set 2 (AID 504546);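 also: 0% = DMSO wells and -100% = wells lacking ADP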
# Settings: ADP-Glo detection reagent counter screen, 5 uM ADP; series mostly up to 30 µM; activity change, negative = inhibition: at the top concentration
row,SMILES,"activity change, negative = inhibition"
1,COc1cc2c(ccc3c4cc(OC)c(OC)cc4c[n+](C)c23)cc1O,0.712%
2,O=C1Nc2ccccc2/C1=C/c1cnc[nH]1,0.806%
3,Nc1ccc(CC2=NCCN2)cc1,-7.41%
4,N#Cc1c(Br)n(C2OC(CO)C(O)C2O)c2ncnc(N)c12 (stereo not drawn),-8.62%
5,NC(=O)c1c(Br)n(C2OC(CO)C(O)C2O)c2ncnc(N)c12 (stereo not drawn),11.1%
6,NC(=O)c1cn(C2OC(CO)C(O)C2O)c2ncnc(N)c12 (stereo not drawn),9.4%
7,N#Cc1cn(C2OC(CO)C(O)C2O)c2ncnc(N)c12 (stereo not drawn),-1.1%
8,Nc1ncnc2c1ccn2[C@@H]1O[C@H](CO)[C@@H](O)[C@H]1O,4.16%
